Drawing on PubChem BioAssay (Tox21), this text covers Potency and outcome for ten compounds.

Records with an inconclusive call do not appear. Activity calls are given as the source filed them. Unless noted, the call rests on the fitted dose curve; in most records, active means well fitted curve in the direction sought with a large enough effect in the repeat runs; inconclusive means weak or mixed curves; inactive means no such curve, though single readings can be large; an effect the other way counts as inactive or inconclusive.

Experiment [1] is described as follows: qHTS assay to test for compound auto fluorescence at 535 nm (green) in HEK293 cell free culture (AID 720682). The gist of the method: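 Intrinsic compound fluorescence is measured in culture medium containing 10% FBS, with excitation at 485 nm and detection at 535 nm, referenced to fluorescein.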
A general note: qHTS replaces the single test concentration by a dilution series.

Experiment [2] is described as follows: qHTS assay to test for compound auto fluorescence at 590 nm (red) in HEK293 cell free culture (AID 720683). A digest of the protocol:
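Tox21 10K library compounds were pinned into cell-free DMEM with 10% FBS and fluorescence was read at excitation 540 nm. Activity is expressed as Rose Bengal sodium equivalency.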

Experiment [3] can be described thus: qHTS assay to test for compound auto fluorescence at 590 nm (red) in HepG2 cell free culture (AID 720684). A digest of the protocol: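 Readout: intrinsic compound fluorescence at 590 nm emission after 540 nm excitation, scaled to Rose Bengal sodium. Matrix was cell-free MEM with 10% FBS; DMSO vehicle wells served as control.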
Experiment [4] is described as follows: qHTS assay to test for compound auto fluorescence at 460 nm (blue) in HepG2 cell free culture (AID 720685). The gist of the method:
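Cell-free plates of MEM plus 10% FBS received 23 nL compound or DMSO vehicle; blue-channel (405/460 nm) intensity scored against triamterene as reference fluorophore.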

A short description of experiment [5]: qHTS assay to test for compound auto fluorescence at 535 nm (green) in HepG2 cell free culture (AID 720686).
Experiment [6] can be described thus: qHTS assay to identify small molecule antagonists of the glucocorticoid receptor (GR) signaling pathway - cell viability counter screen (AID 720693). Further: nearly all actives have a fitted effect of over 55% in size.
Experiment [7] is described as follows: qHTS assay for identifying genotoxic compounds that show differential cytotoxicity against isogenic chicken DT40 cell lines with known DNA damage response pathways - Rev3 mutant cell line (AID 743014). Further: nearly all actives have a fitted effect of over 55% in size. Further: potency means the concentration at half of the fitted maximal effect.
A short description of experiment [8]: qHTS assay for identifying genotoxic compounds that show differential cytotoxicity against isogenic chicken DT40 cell lines with known DNA damage response pathways - Rad54/Ku70 mutant cell line (AID 743015). Further: nearly all actives have a fitted effect of over 60% in size. Further: potency means the concentration at half of the fitted maximal effect.
A short description of experiment [9]: qHTS assay to identify small molecule antagonists of the androgen receptor (AR) signaling pathway - cell viability counter screen (AID 743033; further: nearly all actives have a fitted effect of over 45% in size).
Experiment [10] has as its target Androgen receptor (Homo sapiens) (UniProt P10275). Nature of the experiment: qHTS assay to identify small molecule agonists of the androgen receptor (AR) signaling pathway (AID 743036; active means well fitted activation curve with a large enough effect in the signal ratio in the repeat runs, with a control signal flat, not every such curve was filed as active; the % refers to the signal ratio). A digest of the protocol: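 Agonist activity was scored by beta-lactamase reporter fluorescence in stably transfected HEK293 cells exposed to compounds for 16 h at 37C and 5% CO2. Substrate loading took 2 h at room temperature.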

The target is the same in experiment [11]. Description: qHTS assay to identify small molecule agonists of the androgen receptor (AR) signaling pathway using the MDA cell line (AID 743040; further: nearly all actives have a fitted effect of over 20% in size). The gist of the method:
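Agonist activity is measured as luciferase luminescence in human MDA-kb2 cells whose MMTV reporter responds to both AR and GR. Compounds in DMSO incubate 16 h at 37C, 0% CO2, and ONE-Glo is read after 30 min.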

Experiment [12] in a line: qHTS assay to identify small molecule antagonists of the androgen receptor (AR) signaling pathway using the MDA cell line - cell viability counter screen (AID 743041; further: nearly all actives have a fitted effect of over 45% in size). The gist of the method: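 qHTS viability read-out; MDA-kb2 AR-luc; R1881-stimulated; 16 h exposure at 37C, 0% CO2; CellTiter-Fluor, 30 min; fluorescence intensity.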
In experiment [13] the target is Androgen receptor (Homo sapiens) (UniProt P10275). Nature of the experiment: qHTS assay to identify small molecule antagonists of the androgen receptor (AR) signaling pathway using the MDA cell line (AID 743042; further: nearly all actives have a fitted effect of over 55% in size). The gist of the method: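 MDA-kb2 cells (human breast carcinoma, stably carrying an MMTV-luciferase reporter responsive to AR and GR) were plated at 3,000 cells/well and preincubated 5 hr at 37C, then given compound plus R1881 agonist for 16 h. ONE-Glo luminescence was read.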

Experiment [14] in a line: qHTS assay to test for compound auto fluorescence at 460 nm (blue) in HEK293 cell free culture (AID 720681). The gist of the method: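 Test compounds were pinned into cell-free culture medium (DMEM with 10% FBS) and fluorescence was read directly at Ex/Em 405/460 nm. Signals were expressed as fluorescence equivalents of triamterene, with DMSO vehicle as control.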
Experiment [15] can be described thus: qHTS assay to test for compound auto fluorescence at 460 nm (blue) in HepG2 cells (AID 720687). The gist of the method: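 Cells (2,000/well in MEM with 10% FBS) attached overnight at 37 C, then were exposed to compound or DMSO for 1 hr at 37 C, 5% CO2. Fluorescence read at Ex/Em 405/460 nm, expressed as triamterene-equivalent signal.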
The nature of experiment [16]: qHTS assay for identifying genotoxic compounds that show differential cytotoxicity against isogenic chicken DT40 cell lines with known DNA damage response pathways - wild type cell line (AID 743012). Further: nearly all actives have a fitted effect of over 60% in size. Further: potency means the concentration at half of the fitted maximal effect. A digest of the protocol: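 Cytotoxicity in repair-proficient parental chicken DT40 cells serves as the comparator for Rad54/Ku70- and Rev3-deficient lines. Cells were exposed to compounds for 40 h at 37 C/5% CO2, and ATP-based luminescence (CellTiter-Glo) measured viability.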

Experiment [17] has as its target Glucocorticoid receptor (Homo sapiens) (UniProt P04150). Nature of the experiment: qHTS assay to identify small molecule agonists of the glucocorticoid receptor (GR) signaling pathway (AID 720691; active means well fitted activation curve with a large enough effect in the signal ratio in the repeat runs, not every such curve was filed as active; the % refers to the signal ratio). Particulars: GR-bla HeLa, beta-lactamase reporter ratio, 18 h; activation: at 62.4 µM (top of the series). The gist of the method: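 Steps: seed GR-bla HeLa cells, incubate 4 h at 37 C/5% CO2; pin-transfer DMSO-dissolved compounds; incubate 18 h at 37 C; add LiveBLAzer B/G FRET substrate; after 2 h at room temperature, measure fluorescence.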

The target is the same in experiment [18]. Nature of the experiment: qHTS assay to identify small molecule antagonists of the glucocorticoid receptor (GR) signaling pathway (AID 720692; active means well fitted inhibition curve with a large enough effect in the signal ratio in the repeat runs, not every such curve was filed as active; the % refers to the signal ratio). The gist of the method: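 Antagonism was scored as loss of dexamethasone-driven (5 nM final) reporter signal in HeLa cells bearing a glucocorticoid response element–beta-lactamase construct, after 18 h compound exposure at 37 C and 2 h FRET substrate loading.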

Sequence of Glucocorticoid receptor (Homo sapiens) (P04150 whole entry, looked up): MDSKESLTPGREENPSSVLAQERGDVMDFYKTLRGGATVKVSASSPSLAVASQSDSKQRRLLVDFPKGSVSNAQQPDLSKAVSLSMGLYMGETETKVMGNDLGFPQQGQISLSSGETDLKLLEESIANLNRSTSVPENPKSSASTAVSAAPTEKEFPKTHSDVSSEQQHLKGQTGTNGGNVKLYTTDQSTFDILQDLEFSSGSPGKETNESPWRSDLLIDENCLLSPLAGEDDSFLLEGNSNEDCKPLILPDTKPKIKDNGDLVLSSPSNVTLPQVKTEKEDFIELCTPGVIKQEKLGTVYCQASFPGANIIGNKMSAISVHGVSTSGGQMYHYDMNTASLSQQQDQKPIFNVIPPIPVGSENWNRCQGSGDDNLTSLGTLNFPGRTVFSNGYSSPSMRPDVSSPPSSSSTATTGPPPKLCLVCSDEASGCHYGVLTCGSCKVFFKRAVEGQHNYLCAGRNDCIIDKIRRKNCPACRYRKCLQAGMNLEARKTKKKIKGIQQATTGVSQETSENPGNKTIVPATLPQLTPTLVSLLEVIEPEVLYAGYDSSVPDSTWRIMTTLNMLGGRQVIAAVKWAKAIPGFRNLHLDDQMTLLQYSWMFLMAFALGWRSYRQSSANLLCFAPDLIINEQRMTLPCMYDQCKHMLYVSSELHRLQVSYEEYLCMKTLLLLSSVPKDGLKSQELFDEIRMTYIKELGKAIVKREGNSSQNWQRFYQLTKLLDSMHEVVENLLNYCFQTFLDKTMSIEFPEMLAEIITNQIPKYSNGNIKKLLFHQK
Sequence of Androgen receptor (Homo sapiens) (P10275 whole entry, looked up): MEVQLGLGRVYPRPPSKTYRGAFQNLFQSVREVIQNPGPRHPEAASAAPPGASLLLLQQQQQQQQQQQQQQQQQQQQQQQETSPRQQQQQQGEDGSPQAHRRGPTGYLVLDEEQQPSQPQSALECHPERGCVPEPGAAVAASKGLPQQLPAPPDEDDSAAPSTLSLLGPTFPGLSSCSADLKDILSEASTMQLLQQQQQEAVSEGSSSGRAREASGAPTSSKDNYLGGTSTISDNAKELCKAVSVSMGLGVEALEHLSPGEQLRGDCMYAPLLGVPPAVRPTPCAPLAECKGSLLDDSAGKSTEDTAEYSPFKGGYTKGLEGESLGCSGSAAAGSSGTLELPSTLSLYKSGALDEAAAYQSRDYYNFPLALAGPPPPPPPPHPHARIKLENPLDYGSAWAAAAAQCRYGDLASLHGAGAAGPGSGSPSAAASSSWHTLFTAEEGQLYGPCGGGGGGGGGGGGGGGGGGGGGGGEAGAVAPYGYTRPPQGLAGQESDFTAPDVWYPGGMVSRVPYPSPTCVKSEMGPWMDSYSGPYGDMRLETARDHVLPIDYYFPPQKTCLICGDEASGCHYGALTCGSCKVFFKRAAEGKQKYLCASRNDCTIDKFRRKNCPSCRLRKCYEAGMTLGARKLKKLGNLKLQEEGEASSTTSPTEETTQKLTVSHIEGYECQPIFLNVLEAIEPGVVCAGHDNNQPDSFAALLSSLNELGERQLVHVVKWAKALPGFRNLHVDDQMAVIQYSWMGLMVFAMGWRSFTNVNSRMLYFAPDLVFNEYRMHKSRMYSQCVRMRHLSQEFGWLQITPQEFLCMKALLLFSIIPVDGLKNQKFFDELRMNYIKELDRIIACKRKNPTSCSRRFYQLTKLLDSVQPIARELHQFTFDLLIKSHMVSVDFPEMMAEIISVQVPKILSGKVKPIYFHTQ

In the case of `CC(NNC(=O)c1ccccc1)c1ccccc1` (stereo not given), the Potency result in experiment [1], in experiment [2], in experiment [3], in experiment [5], in experiment [6] and in experiment [7] was “inactive” throughout. The Potency entry in experiment [8], in experiment [9], in experiment [10], in experiment [11], in [12] and in experiment [13] was “inactive” throughout. In addition, the compound was classed as inactive in experiment [4].

With `Cn1cc(NC(=O)c2cc(NC(=O)c3cc(NC=O)cn3C)cn2C)cc1C(=O)NCCC(=N)N`, the Potency entry in experiment [14], in experiment [1], in experiment [2], in experiment [3], in experiment [5] and in [6] was “inactive” throughout. Moreover, the Potency entry in [16], in [8], in experiment [9] and in experiment [12] was “inactive” throughout. For the same compound, the compound was called inactive in [4] and in [15].

Consider `CN(C)CCOc1ccccc1Cc1ccccc1` (tested in a mixture with another compound), for which the Potency result in experiment [14], in [1], in experiment [2], in experiment [3], in experiment [5] and in experiment [6] was “inactive” in each case. Besides, the Potency result in experiment [9] and in [12] was “inactive” each time. In addition, the compound was called inactive in experiment [4] and in experiment [15]. Moreover, the Potency is 26.6 µM (active) in [16] and 29.8 µM (active) in [8].

In the case of `CO/N=C(\C(=O)N[C@@H]1C(=O)N2C(C(=O)OCOC(=O)C(C)(C)C)=C(/C=C\c3scnc3C)CS[C@H]12)c1csc(N)n1`, the Potency result in experiment [14], in experiment [1], in experiment [2], in [3], in experiment [5] and in experiment [17] was “inactive” each time. The Potency entry in experiment [18], in [6], in experiment [16], in experiment [7], in experiment [8] and in experiment [9] was “inactive” in each case. Moreover, the Potency entry in experiment [12] is “inactive”. Also, the call in experiment [15] was inactive.

`CC[C@@H](C(=O)O)[C@@H]1O[C@@H]([C@@H](C)[C@H](O)[C@H](C)C(=O)[C@H](CC)[C@H]2O[C@]3(C=C[C@@H](O)[C@]4(CC[C@@](C)([C@H]5CC[C@](O)(CC)[C@H](C)O5)O4)O3)[C@H](C)C[C@@H]2C)[C@@H](C)C[C@@H]1C`: the Potency entry in [14], in [1], in experiment [2], in experiment [3], in experiment [5] and in experiment [17] was “inactive” each time. Further, the outcome in [4] was inactive. For the same compound, the results for the Potency in experiment [16], in experiment [7] and in experiment [8] were 0.237 µM (active), 0.168 µM (active) and 0.237 µM (active), respectively.

With `CO[C@H]1C=CO[C@@]2(C)Oc3c(C)c(O)c4c(O)c(c5c(nc6cc(C)ccn65)c4c3C2=O)NC(=O)/C(C)=C\C=C[C@H](C)[C@H](O)[C@@H](C)[C@@H](O)[C@@H](C)[C@H](OC(C)=O)[C@@H]1C`, the Potency result in experiment [14], in experiment [1], in experiment [2], in [3], in [5] and in experiment [6] was “inactive” throughout. Also, the Potency entry in experiment [12] was “inactive”. Also, the outcome in experiment [4] and in experiment [15] was inactive. In addition, the Potency was 26.6 µM (active) in experiment [16], 23.7 µM (active) in experiment [7] and 29.8 µM (active) in experiment [8].

As to `O=C1N=C2SCCN2C(=O)C1Cc1ccc(Cl)cc1` (stereo not given), the Potency entry in [1], in experiment [2], in [3], in [17], in experiment [18] and in [6] was “inactive” throughout. Besides, the Potency entry in experiment [16], in experiment [7], in [8], in experiment [9] and in [12] was “inactive” each time. The outcome in experiment [4] and in [15] was inactive.

Consider `CO[C@H]1C[C@H](O[C@@H]2/C(C)=C/C[C@@H]3C[C@@H](C[C@]4(CC[C@H](C)[C@@H](C5CCCCC5)O4)O3)OC(=O)[C@@H]3C=C(C)/C(=N/O)[C@H]4OC/C(=C\C=C\[C@@H]2C)[C@]43O)O[C@@H](C)[C@@H]1O`, for which the Potency entry in experiment [14], in experiment [1], in experiment [2], in [3], in [5] and in experiment [17] was “inactive” each time. Further, the Potency entry in [18], in experiment [6], in [16], in experiment [7], in experiment [8] and in [9] was “inactive” in each case. For the same compound, the Potency result in experiment [12] was “inactive”. Also, the outcome in experiment [4] and in experiment [15] was inactive.

Regarding `CC(=C\c1ccccc1)/C=C1/SC(=S)N(CC(=O)O)C1=O`, the Potency result in experiment [14], in experiment [1], in [2], in experiment [3], in [5] and in [6] was “inactive” throughout. Moreover, the Potency entry in [16], in experiment [7] and in experiment [8] was “inactive” in each case. The compound was classed as inactive in experiment [4] and in experiment [15].

Consider `CO[C@@H]1[C@@H](O[C@@H]2O[C@H](C)[C@@H](O[C@H]3C[C@@](C)(O)[C@@H](O)[C@H](C)O3)[C@H](N(C)C)[C@H]2O)[C@@H](CC=O)C[C@@H](C)[C@@H](O[C@@H]2CC[C@H](N(C)C)[C@@H](C)O2)/C=C/C=C/C[C@@H](C)OC(=O)C[C@H]1O`, for which the Potency entry in experiment [14], in experiment [1], in experiment [2], in experiment [3], in experiment [5] and in [17] was “inactive” each time. For the same compound, the Potency result in experiment [18], in experiment [6], in [16], in [9] and in experiment [12] was “inactive” in each case. Besides, the call in experiment [4] and in [15] was inactive.
